CSC inhib – cancer stem cell inhibition; cancer stem cell-like cells viability, luminescence; inhibition, % at 7.5 µM; 300,000 compounds, 1.1% hits; AID 2717; in the data active = inhibition above about 75%; tested in HMLE shEcad cells
PP5 primary – inhibitors of human protein phosphatase 5 (PP5); P53041; purified PP5c, OMFP substrate fluorescence; inhibition, % at 6.7 µM; 320,000 compounds, 0.18% hits;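 active = inhibition above the campaign's mean inhibition across all tested compounds plus 3 SD, cut at about 9.5% in these data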
SKKanGAS inh – inhibitors of SKKanGAS S. pyogenes growth in kanamycin (SK-promoter or general growth effect). BacTiter-Glo, 6 h. inhibition, % at 7.5 µM. 300,000 compounds, 1.3% hits. AID 1662;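 active = mean replicate score, as percent of positive control median, at least 50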;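 note: strain carries kanamycin resistance gene driven by streptokinase promoter and grows in 40 µg/ml kanamycin; loss of luminescence reflects streptokinase promoter inhibition or plain growth inhibition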
PP1 counter – PP1-alpha (human) inhibition in PP5 counter-screen; P62136; purified PP1alpha, OMFP fluorescence; 320,000 compounds, 0.9% hits; AID 2235; inhibition, % at 6.7 µM;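 active = inhibition above the mean inhibition of all tested compounds plus 3 SD, computed separately for each screening campaign, cut at about 15% in these data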
Target sequence (P62136 whole entry, looked up): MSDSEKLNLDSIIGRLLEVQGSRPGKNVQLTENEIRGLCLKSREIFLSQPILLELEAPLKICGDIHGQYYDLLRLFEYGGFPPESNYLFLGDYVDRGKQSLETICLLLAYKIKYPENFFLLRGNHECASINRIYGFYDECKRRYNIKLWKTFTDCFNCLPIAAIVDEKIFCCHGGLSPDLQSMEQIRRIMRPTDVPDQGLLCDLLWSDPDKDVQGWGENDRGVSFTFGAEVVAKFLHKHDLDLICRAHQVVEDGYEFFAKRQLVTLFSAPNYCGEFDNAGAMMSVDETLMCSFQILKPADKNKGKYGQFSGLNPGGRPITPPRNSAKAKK
Beta cell apopt – blocks beta cell apoptosis. INS-1E cytokine-induced death, ATP luminescence, 48 h; percent of positive-control rescue, neutral wells zero. protection from apoptosis, % (no concentration beside the values). 300,000 compounds, 0.8% hits. AID 435005;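 active = Every replicate reaches about 75%, or at least half do and their mean reaches it too, limit read from the data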;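 note: higher means more ATP so stronger rescue from cytokine killing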
Large screens that a line does not name were inactive. Shown are actives, neighbours in structure and some others; about 3.1% of the full set was active somewhere.

O=P(Nc1ccccc1)(Nc1ccccc1)Oc1ccc(Cl)cc1	none
Oc1ccccc1/C=N/NP(=S)(c1ccccc1)c1ccccc1	CSC inhib 97
CCCCCn1c(=O)c(C(=O)Nc2ccccc2Cl)c(O)c2ccccc21	none
N[C@@H](CCl)C(=O)O	none
COc1ccc(-n2c(/C=C/c3ccc(O)cc3)nc3ccccc3c2=O)cc1	none (no result: Beta cell apopt)
COc1cc2c(cc1OC)[C@@H]1C(=O)c3ccc4c(c3O[C@@H]1CO2)C[C@H](C(C)C)O4	Beta cell apopt 133
C[C@H]1CC[C@@]2(C)[C@@H](CC[C@@H]3[C@@H]2CC[C@]2(C)[C@@H](O)CC[C@@H]32)C1	SKKanGAS inh 87
Cc1cc(C)n(-c2ccc(NN=C(C#N)C#N)cc2)n1	none
Cc1ccccc1-n1c(O)c(C(c2ccncc2)c2c(O)n(-c3ccccc3C)c(=O)[nH]c2=O)c(=O)[nH]c1=O	none
CC12CCC3C(CC=C4CC(O)CCC43C)C1C/C(=C\c1ccccc1F)C2=O (centres undefined)	CSC inhib 99
O=c1c2ccccc2nc(-c2cccs2)n1-c1ccccc1	none
CCCCCCC[n+]1ccc(-c2cc[n+](CCCCCCC)cc2)cc1	Beta cell apopt 102
CCCCCn1c(N)c(C(=O)NCCN2CCOCC2)c2nc3ccccc3nc21	none
C[C@H]1CCC/C=C/[C@@H]2C[C@H](O)C[C@H]2[C@H](O)/C=C/C(=O)O1	CSC inhib 100, Beta cell apopt 117 (no result: SKKanGAS inh)
O=c1cccc2n1CC1CC2CN(S(=O)(=O)c2cc(Cl)ccc2Cl)C1 (centres undefined)	none
CCCCCCn1c(O)c(/C=N/N2CCCCCC2)c(=O)[nH]c1=O	none
CCOC(=O)c1c(NC(=O)c2c(N)n(CCCOC)c3nc4ccccc4nc23)sc2c1CCCC2	SKKanGAS inh 56
CN1Cc2c(c(C#N)c(N)n(C)c2=S)CC1(C)C	none
COc1ccc(Cc2c(O)[nH]c(=O)[nH]c2=O)c(OC)c1	none
COC(=O)C1=C(c2ccc(Cl)c(C(F)(F)F)c2)C[C@@H]2CC[C@H]1N2C(=O)N1CCC(C)CC1	none (no result: SKKanGAS inh)
COC(=O)C1=C(c2ccc(F)cc2OCc2ccccc2)C[C@@H]2CC[C@H]1N2C(=O)NCc1ccc(Br)cc1	none (no result: SKKanGAS inh)
C[C@@H]1O[C@@H](O[C@H]2C[C@@H](O)[C@]3(CO)[C@H]4[C@H](O)C[C@]5(C)[C@@H](C6COC(=O)C6)CC[C@]5(O)[C@@H]4CC[C@]3(O)C2)[C@H](O)[C@H](O)[C@H]1O (some centres undefined)	CSC inhib 82
CCCCCn1c(=O)c(C(=O)Nc2nc3ccccc3[nH]2)c(O)c2ccccc21	Beta cell apopt 80
NC(N)=N/N=C/c1cn(-c2ccccc2)nc1-c1cccs1	PP1 counter 17, Beta cell apopt 105
CC(C)c1ccc(N2C(=O)NC(=O)/C(=C\C=C\c3ccco3)C2=O)cc1	CSC inhib 99
COc1ccc(-n2c(/C=C/c3ccc(O)c(OC)c3)nc3ccccc3c2=O)cc1	SKKanGAS inh 91
C[C@H](NC(=O)CCC(=O)N1C[C@H]2C[C@H](C1)c1cccc(=O)n1C2)c1ccccc1	none (no result: Beta cell apopt)
CCn1c(NN=O)nc2ccccc21	Beta cell apopt 99
CCN1/C(=C\C=C\C2=[N+](CC)c3ccccc3C2(C)C)C(C)(C)c2ccccc21	CSC inhib 93, SKKanGAS inh 58, Beta cell apopt 119
C/C1=C\[C@@H](C)C/C=C/[C@H]2[C@@H]3O[C@]3(C)[C@@H](C)[C@H]3[C@H](Cc4c[nH]c5ccccc45)NC(=O)[C@]32C(=O)/C=C/C(=O)[C@@H]1O	none (no result: Beta cell apopt)
Fc1ccc(C[n+]2c(-c3ccccc3)cc(-c3ccccc3)cc2-c2ccccc2)cc1	Beta cell apopt 128
C[n+]1c(-c2ccccc2)cc(-c2ccc(O)cc2)cc1-c1ccccc1	none
Clc1ccc(C[n+]2c(-c3ccccc3)cc(-c3ccccc3)cc2-c2ccccc2)cc1	Beta cell apopt 122
N#CC(C#N)=NNc1ccc(-n2ccc(C(F)(F)F)n2)cc1	Beta cell apopt 102
COc1cccc(NP(=O)(Oc2ccc(Cl)cc2)Oc2ccc(Cl)cc2)c1	CSC inhib 77, SKKanGAS inh 56
CCCCCCn1c(N)c(C(=O)NCCN2CCOCC2)c2nc3ccccc3nc21	CSC inhib 111
O=C(Cc1ccccc1F)N1CCN(CC(=O)N2CCCC2)CC1	none (no result: PP5 primary, SKKanGAS inh, PP1 counter)
Cn1c(O)c(C=NCCN2CCN(C(=O)Nc3ccccc3)CC2)c(=O)n(C)c1=O	none (no result: Beta cell apopt)
CCCN1CCCC(C(=O)c2cc(C)c(OC)c(C)c2)C1 (centres undefined)	none (no result: Beta cell apopt)
COc1ccc(/C=C2/C(=O)NC(=S)N(C3CC3)C2=O)cc1CN1C(=O)c2ccccc2C1=O	none (no result: SKKanGAS inh)
COC(=O)C(Cc1ccc(N(CCCl)CCCl)cc1)N=Cc1ccccc1O (centres undefined)	CSC inhib 83, Beta cell apopt 106
Cc1c(C(=O)c2cccc3ccccc23)c2cccc3c2n1[C@H](CN1CCOCC1)CO3	CSC inhib 100 (no result: Beta cell apopt)
NC(Cc1cc(O)c(O)cc1O)C(=O)O (centres undefined)	PP1 counter 69 (no result: SKKanGAS inh)
C[C@@H]1O[C@@H](O[C@@H]2C=C3CCC4C(CC[C@]5(C)[C@@H](c6ccc(=O)oc6)CC[C@]45O)[C@@]3(C)CC2)[C@H](O)[C@H](O)[C@H]1O (some centres undefined)	CSC inhib 101 (no result: SKKanGAS inh)
CCOC(=O)c1c(C=O)c2ccccc2n1Cc1ccccc1F	none
NC1=NC(c2cccnc2)n2c(nc3ccccc32)N1 (centres undefined)	none
C[C@@H]1O[C@@H](O[C@@H]2C=C3CC[C@@H]4C(CC[C@]5(C)[C@@H](c6ccc(=O)oc6)CC[C@]45O)[C@@]3(C)CC2)[C@H](O)[C@H](O)[C@H]1O (some centres undefined)	CSC inhib 107 (no result: SKKanGAS inh)
CCOP(=S)(OCC)SCCSCC	none (no result: SKKanGAS inh)
COc1ccc(-n2nc(C(=O)NCC(=O)N3CCC4(CC3)OCCO4)c3ccccc3c2=O)cc1Cl	none
Cc1ccc(-c2cc(-c3ccccc3)cc(-c3ccccc3)[n+]2-c2ccccc2C(=O)O)cc1	none
CCOc1cc2c(cc1OCC)-n1cccc1C(c1cc(C)c(OC)cc1C)NC2 (centres undefined)	none
N=c1c2c(n(Cc3ccc(Cl)cc3Cl)c3c1CCC3)CCCC2	Beta cell apopt 121
Cc1cc(-c2ccccc2)cc(-c2ccccc2)[n+]1CCc1ccccc1	Beta cell apopt 133
CCC(=O)OC1(Cc2ccc(CC)cc2)CC(C)N(C)CC1C (centres undefined)	none
COC1CC(OC2CCC3(C)C(CCC4C3CCC3(C)C(C5=CC(=O)OC5)C(OC(C)=O)CC43O)C2)OC(C)C1OC1OC(COC2OC(CO)C(O)C(O)C2O)C(O)C(O)C1O (centres undefined)	CSC inhib 79 (no result: Beta cell apopt)
ClC(Cl)=C(c1ccc(Cl)cc1)c1ccc(Cl)cc1	none (no result: SKKanGAS inh, Beta cell apopt)
NNC(=O)c1nc[nH]c1C(=O)Nc1ccc(Cl)cc1C(=O)c1ccccc1	none (no result: PP5 primary, PP1 counter)
O=C(CN1CCOCC1)c1cccc2ccccc12	none
O=C1NC(=O)N(Cc2ccccc2)C(=O)/C1=C/C=C/c1ccco1	CSC inhib 90 (no result: SKKanGAS inh)
